# Molecular target: PUM1 PUF domain R5-RAR (Homo sapiens, UniProt Q14671 828-1176, C1007R;R1008A;Q1011R)
# Experiment: yeast three-hybrid, YBZ-1, SC-Leu-His + 0.5 mM 3-AT, 4 days
# Conditions: tags: N-Gal4 AD-HA kept; label: inside an RPR1-promoter hybrid RNA with tandem MS2 sites; ssRNA
# In short: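 Matching RNA elements and Pumilio-1 PUF domain libraries, randomized at the three base-contacting residues of every repeat, were co-expressed from a centromeric plasmid in strain YBZ-1 (LexA–MS2 coat fusion, HIS3 reporter). The repeat regions were PCR-amplified and Illumina-sequenced from cells grown four days on SC-Leu (input) or SC-Leu-His + 0.5 mM 3-AT (selection). The interaction score is the log change in variant frequency from input to selection. It is computed in log2, with a pseudocount of 1 for absent variants.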
row,Sequence,binding signal
1,GGCUAGAACUAGUGGAUCCCCCGGCGCCCGGCGGCUCGAGCCCGGGUAAGUGUCAAUAGUCUGCAUGCCGCCGGGCGCCAUGCCUGCAGGUCGACUCUAGAAAACAUG,3.66 log2 enrichment (interaction score)
2,GGCUAGAACUAGUGGAUCCCCCGGCGCCCGGCGGCUCGAGCCCGGGUAAGUGUUAAUAGUCUGCAUGCCGCCGGGCGCCAUGCCUGCAGGUCGACUCUAGAAAACAUG,2.31 log2 enrichment (interaction score)
3,GGCUAGAACUAGUGGAUCCCCCGGCGCCCGGCGGCUCGAGCCCGGGUAAGUGUAAAUAGUCUGCAUGCCGCCGGGCGCCAUGCCUGCAGGUCGACUCUAGAAAACAUG,0.57 log2 enrichment (interaction score)

# Source: PMC8384837, “Expanding the binding specificity for RNA recognition by a PUF domain”
